Tb PYK inh: inhibitors of Trypanosoma brucei pyruvate kinase | Q57TT1 | TbPYK enzyme, Kinase-Glo Plus ATP luminescence, 45 min | Potency, µM (top dose mostly 76.8 µM), for the others: top-dose activity, negative = inhibition, most hits filed as inhibitors | 0.12% of 410,000 active | AID 624173; also: potency is read from the fitted curve at half-maximal effect; nearly all actives have a fitted effect of over 50% in size
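Enzyme and substrate buffer are dispensed first and compound is pin-transferred. ADP at 130 uM final then starts the reaction, which runs 45 min at room temperature. Detection reagent is added for 10 min before luminescence is imaged.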
FMDV inh: antivirals against foot and mouth disease virus; FMDV antiviral cell-based qHTS; Potency, µM (highest dose often 57.9 µM), for the others: top-dose activity change, negative = inhibition, hits mostly inhibitors; 1.2% of 410,000 active; AID 1159524; calls by dose curve; tested in HEK293T cells; also: read-out not given here; potency is read from the fitted curve at half-maximal effect; nearly all actives have a fitted effect of over 45% in size
HCMV antiviral: human cytomegalovirus inhibition; AID 1259415; activity change, negative = inhibition, % at 57.5 µM; HFF cells, HCMV-luciferase reporter, 72 h; stronger effect = lower value; 4.5% of 410,000 active; in the data active = activity change below about -60%; inconclusive = no clear call, values can overlap the other calls; inactive = above about -39%
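Two-dose cell screen: HFF monolayers treated with compounds and infected with luciferase-expressing HCMV at 1 PFU/cell, 72 h at 37C, then lysed for luciferase measurement.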
RE007 growth inh: less growth of the S. pombe RE007 Vpr strain; S. pombe RE007 Vpr strain, BacTiter-Glo ATP luminescence, 24 h; Potency, µM (series often up to 92.2 µM), without a hit: top-dose activity change, negative = less growth, hits mostly inhibitors; 0.21% of 360,000 active; active = well fitted falling curve with a large enough effect; inconclusive = small, poorly fitted or top-dose-only effect; inactive = no such curve, though single readings can be large or run the other way; also: potency is read from the fitted curve at half-maximal effect; nearly all actives have a fitted effect of over 50% in size
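Fission yeast strain RE007, carrying one chromosomally integrated HIV-1 vpr copy, was seeded at OD 0.01 in PMG+AL medium with 23 nL pinned compound. After 24 h at 30 °C and 99% humidity, viability was read by BacTiter-Glo luminescence.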
Sm TGR inh: S. mansoni TGR enzyme inhibition | Q962Y6 | purified TGR, DTNB reduction, TNB absorbance 405 nm | Potency, µM (titrated, usually from 114 µM), without a hit: at the top dose activity change, negative = inhibition, usual class: inhibitors | 3% of 360,000 active; also: potency is read from the fitted curve at half-maximal effect; nearly all actives have a fitted effect of over 60% in size
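TGR 20 nM + NADPH 100 uM (dispensed conc.), cpd preinc 15 min RT; start with NADPH (500 uM addition) then DTNB (15 mM addition). Kinetic TNB absorbance, 405 nm filter. Four-parameter Hill fit across titration.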
FBPA Giardia inh: blocks Giardia fructose-bisphosphate aldolase activity; purified Giardia FBPA; A8B2U2; 0.71% of 290,000 active; Potency, µM (highest dose often 59.6 µM), without a hit: top-dose activity, negative = inhibition, hits mostly inhibitors; AID 2451; also: potency is read from the fitted curve at half-maximal effect; nearly all actives have a fitted effect of over 55% in size
Target sequence (A8B2U2 whole entry, looked up): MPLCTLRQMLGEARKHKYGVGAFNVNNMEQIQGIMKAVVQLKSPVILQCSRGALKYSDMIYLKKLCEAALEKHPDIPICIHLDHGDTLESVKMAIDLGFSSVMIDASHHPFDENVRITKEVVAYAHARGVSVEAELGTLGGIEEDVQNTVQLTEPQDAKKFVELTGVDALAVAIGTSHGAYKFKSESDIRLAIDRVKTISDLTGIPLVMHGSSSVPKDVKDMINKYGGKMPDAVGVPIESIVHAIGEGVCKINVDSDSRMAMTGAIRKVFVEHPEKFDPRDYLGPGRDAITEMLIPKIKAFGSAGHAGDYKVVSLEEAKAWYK
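40 nM FBPA preincubated 10 min at RT with compound (up to 57.5 uM final), then substrate plus GAPDH/TPI/NAD/arsenate coupling and diaphorase/resazurin added. Fluorescence read after 20 min at RT, 525/598 nm.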
The depositor's hits bear a star; ? = inconclusive; · = no result shown; ! = repeats disagree; [ ] = another dose, or the depositor's remark. In the library only some 7.7% were active in any assay of this set; here they are far more common. Unless noted, calls follow the shape of the dose curve; as a rule, active = well fitted curve in the direction sought with a large enough effect; inconclusive = small, poorly fitted or top-dose-only effect, or another doubt; inactive = no such curve, though single readings can be large; an effect the other way counts as inactive or inconclusive. % is scaled to controls: 0 for no effect and ±100 for the full control effect.

SMILES	Tb PYK inh	FMDV inh	HCMV antiviral	RE007 growth inh	Sm TGR inh	FBPA Giardia inh
C#CCn1c(S(=O)(=O)Cc2ccc(C)cc2)nc(-c2ccccc2)c1-c1ccccc1	-7%	-12%	-95*	5%	6%	-5%
COc1ccc(NC(=O)c2ccc3c(c2)NC(=O)CS3)cc1S(=O)(=O)Nc1ccc(Br)cc1	-1%	90%	-27	0%	·	-27%
CCOC(=O)c1ccc(NC(=O)CSc2ncc(S(=O)(=O)c3ccc(C)c(Cl)c3)c(=O)[nH]2)cc1	2%	3%	10	·	-4%	·
O=C(Cn1cc(S(=O)(=O)Cc2ccc(F)cc2)c2ccccc21)NCc1ccccc1	5%[15.4 µM]	-1%	0	·	2%	·
C=CCOC(=O)C(C(C)=O)C(NC(=O)OC)c1ccco1 (stereo unspecified)	·	·	·	·	·	0%[12.9 µM]
Oc1ccc2c3c1O[C@H]1c4[nH]c5ccccc5c4C[C@]4(O)[C@H](C2)N(CC2CC2)CC[C@@]314	·	-14%	·	·	·	-7%
COc1ccccc1CNC(=O)C(=O)NCC(c1ccco1)S(=O)(=O)c1ccc(C)cc1 (stereo unspecified)	-6%	?	-12	·	-26%	·
Cc1cccc(NC(=O)N2CC=C(c3c[nH]c4ccccc34)CC2)c1C	-2%[15.4 µM]	-4%	0	·	-29%	·
S=c1[nH]nc(-c2ccncc2)n1Cc1ccccc1	?	·	?	6%	1%	-6%
Cc1ccc(C)n1-c1sccc1C(=O)O	-12%	0%	·	?	40µM*	-13%
O=C(NN1C(=O)c2ccccc2NC1c1ccco1)c1ccccc1 (stereo unspecified)	-26%	20%	45	8%	3%	8%
COc1cccc(Nc2ncc3nc(C)c(=O)n(Cc4cccs4)c3n2)c1	·	-23%	·	·	·	4%
O=C(Cn1ccc(NC(=O)OCc2ccccc2)nc1=O)NCCc1ccccn1	3%	-5%	-3	2%	32µM*	·
CCOc1cc(C(=O)Nc2cc3c(cc2N2CCCC2)n(C)c(=O)c(=O)n3C)cc(OCC)c1OCC	-4%	-3%	3	·	50µM*	·
C[C@@]12C(=O)Nc3cc(F)ccc3C(=O)N1[C@H]1c3cc(Br)ccc3OC[C@@H]1[C@@H]2c1ccccc1	-8%	?	-31	6%	·	·
OC[C@H]1O[C@@H](O[C@H]2[C@H](O)[C@@H](O)[C@H](O)O[C@@H]2CO)[C@H](O)[C@@H](O)[C@@H]1O	·	2%	·	·	·	·
C[C@@H]1CN([C@@H](C)CO)C(=O)CCCn2cc(nn2)CO[C@H]1CN(C)C(=O)Cc1ccccc1	·	·	-1	·	·	·
CCOc1ccc(/C=C2\SC(=S)N(CCC(=O)O)C2=O)cc1	-3%	0.32µM*	-64*	-9%	28%	26%
Cc1ccc(Nc2ncc(C(=O)N3CCN(c4ccc(F)cc4)CC3)c3ccccc23)cc1Cl	1%	-23%	-1	·	20%	·
Cc1ccc(S(=O)(=O)/C=C/C#N)cc1	·	-7%	·	·	·	?
Cc1ccc(NC(=O)c2nc(S(=O)(=O)Cc3ccccc3)ncc2Cl)cc1	6%	28µM*	-98*	-8%	3.2µM*	0%
CC1COC(=O)O1 (stereo unspecified)	·	·	·	·	·	1%
OCCCc1nc2n(n1)C(c1ccccc1)C=C(c1ccccc1)N2 (stereo unspecified)	2%	-15%	·	10%	25µM*	-13%
O=C(Nc1ccccc1Cl)C1C(c2ccccc2)C1(Cl)Cl (stereo unspecified)	5%	-21%	-21	-18%	6%	5%
O=C(O)c1ccc(-c2ccc(/C=c3/sc4nc5ccccc5n4c3=O)o2)cc1Cl	?	18%	-3	7%	28µM*	-2%
SMILES	Tb PYK inh	FMDV inh	HCMV antiviral	RE007 growth inh	Sm TGR inh	FBPA Giardia inh
Cc1ccccc1NC(=S)Nc1cccc2cnccc12	-11%	?	-65*	-16%	?	2µM*
CC(Sc1nc(NCc2ccccc2)nc(N(C)C)n1)C(=O)Nc1ccccc1 (stereo unspecified)	-16%	0%	-105*	3%	16%	3%
COc1cc(C2NC(=O)NC(O)(C(F)(F)F)C2C(=O)c2ccc(Cl)cc2)ccc1O (stereo unspecified)	1%	-13%	-31	11%	?	·
COc1ccc(NC(=O)c2c(C)nn(Cc3ccccc3)c2Cl)cc1S(=O)(=O)N1CCOCC1	-1%	?	-72*	1%	0%	3%
CCC(C)(C)n1nnnc1C(c1cc2cccc(C)c2[nH]c1=O)N1CCCC1 (stereo unspecified)	-4%	19%	5	-6%	10µM*	-19%
C=CCSc1ncc(C(=O)OCC)c(N)n1	-3%	47%	11	3%	5%	2%
C#CCNc1ccncc1S(=O)(=O)NC(=O)NC(C)C	-7%	-12%	-1	24%	22µM*	-4%
COc1cc(/C=C/c2c([N+](=O)[O-])c(=O)n(C)c(=O)n2C)cc(OC)c1OC	-1%	·	-67*	5%	4%	2%
O=C(c1ccncc1)N1CCC[C@@]2(CCN(Cc3cc(C(F)(F)F)cc(C(F)(F)F)c3)C2)C1	1%	-7%	·	·	·	-11%
CC(C)(CCl)C(=O)Nc1ccc(C(F)(F)F)cc1	9%	6%	-76*	-8%	-18%	-8%
CC1Cc2cc(-c3csc(NC(=O)Cc4ccccc4)n3)ccc2N1S(C)(=O)=O (stereo unspecified)	23%	·	-98*	-7%	-5%	-9%
Cn1c2ccccc2c2cc(/C=N/NC(=O)c3cc(O)cc(O)c3)ccc21	-2%	-22%	-23	-1%	-9%	-11%
O=C(Nc1cccc(C(F)(F)F)c1)c1ccc(-c2ccc(F)c(F)c2)c2ccoc12	4%	-19%	-76*	-2%	·	·
COc1cc(NS(=O)(=O)c2ccc(NC(=O)C(C)Oc3ccc(Cl)cc3Cl)cc2)nc(OC)n1 (stereo unspecified)	0%	11%	17	·	-7%	·
CCOC1=CC2=C(C(=O)C(Cl)=CC2=O)[C@@H]2CN(S(=O)(=O)c3ccc(C)cc3)[C@@H](c3ccccc3)[C@H]12	2.5µM*	?	1	6%	·	·
C(=C\n1nnc2ccccc21)/c1ccc[nH]1	8%	40%	-8	-11%	25µM*	·
CCN(CC(=O)Nc1ccc(NC(C)=O)cc1)C(=O)c1oc2c(ccc3ccccc32)c1C	-16%	-19%	-74*	0%	4%	·
CC1CN(c2ccc(C(F)(F)F)cc2[N+](=O)[O-])CCN1S(C)(=O)=O (stereo unspecified)	0%	?	-23	-3%	-9%	3%
Fc1ccccc1SCc1nnc(-c2ccccc2Br)o1	32µM*	-42%	-35	10%	11%	-4%
CCOC(=O)c1ccc(OCCN2C[C@H](O)[C@@H](O)[C@H](O)[C@H]2CO)cc1	4%	·	·	·	·	·

Screens deposited in PubChem BioAssay by National Center for Advancing Translational Sciences (NCATS).
